Test results published in PubChem BioAssay AID2283334 (EPA ToxCast).
Inconclusive results are not listed. Activity calls are given as the source filed them. How the source made its calls: active means hit-call score of the fitted dose curve at least 0.9, where 1 is the maximum; inactive means score below 0.9.

Biological target: Grik1 (gene 29559) (UniProt P22756)
Experiment: NVS_IC_rKAR: NovaScreen (NVS) Ion Channel Assay for Kainic Acid Receptors (KAR)
How it was run: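 Radioligand displacement binding using rat forebrain membranes, 1 h incubation, filter-based scintillation counting. Screened in duplicate at 25 uM, with actives retested in concentration-response up to 50 uM; fitted against DMSO.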

Chain of Grik1 (gene 29559) (P22756 whole entry, looked up): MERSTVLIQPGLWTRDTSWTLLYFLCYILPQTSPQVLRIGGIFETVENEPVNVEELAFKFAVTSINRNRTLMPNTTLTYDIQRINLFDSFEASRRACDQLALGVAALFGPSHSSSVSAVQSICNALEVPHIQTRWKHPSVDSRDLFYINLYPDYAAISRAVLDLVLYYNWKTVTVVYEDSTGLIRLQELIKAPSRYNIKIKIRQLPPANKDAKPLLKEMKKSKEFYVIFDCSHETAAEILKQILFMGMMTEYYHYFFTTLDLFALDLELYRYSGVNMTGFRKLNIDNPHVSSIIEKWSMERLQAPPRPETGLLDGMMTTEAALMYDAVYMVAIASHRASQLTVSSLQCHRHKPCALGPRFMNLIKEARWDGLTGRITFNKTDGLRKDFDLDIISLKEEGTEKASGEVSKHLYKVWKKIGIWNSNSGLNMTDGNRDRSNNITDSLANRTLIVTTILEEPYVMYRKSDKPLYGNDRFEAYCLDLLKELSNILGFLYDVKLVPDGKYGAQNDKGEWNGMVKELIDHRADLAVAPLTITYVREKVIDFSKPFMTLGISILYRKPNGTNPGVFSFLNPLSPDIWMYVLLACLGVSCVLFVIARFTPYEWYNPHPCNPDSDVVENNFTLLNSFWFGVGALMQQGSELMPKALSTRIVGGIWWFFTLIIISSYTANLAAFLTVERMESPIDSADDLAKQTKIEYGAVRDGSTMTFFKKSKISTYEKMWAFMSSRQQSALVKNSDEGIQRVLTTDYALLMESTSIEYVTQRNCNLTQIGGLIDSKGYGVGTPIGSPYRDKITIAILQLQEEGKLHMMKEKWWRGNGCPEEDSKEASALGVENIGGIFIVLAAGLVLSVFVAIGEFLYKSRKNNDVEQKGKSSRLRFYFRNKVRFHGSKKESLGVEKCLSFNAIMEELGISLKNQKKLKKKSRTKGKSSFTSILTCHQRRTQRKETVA

**Q.** With `CCCCCCC(C)OC(=O)COc1nc(F)c(Cl)c(N)c1Cl` (configuration not stated) as the molecule, how does the AC50 read?
**A.** 30.2 µM (active)

**Q.** With `CCCCCCCCCCCCCCCCCC(=O)O` as the molecule, how does the AC50 read?
**A.** 1.4 µM (active)
